# Compound activity as filed in PubChem.
# CF NFkB block – inhibitors of PAF-induced NF-kB signaling, primary screen, cell-based, GFP fluorescence, uHTS; inhibition, % at 5 µM; actives 0.86% (n = 360,000); KKLEB NF-kB-GFP reporter, GFP fluorescence overnight;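 active = at least 50% inhibition at 5 µM, scaled per plate between neutral and stimulator controls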;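 note: PAF is a Pseudomonas aeruginosa culture filtrate used as stimulus; plate controls were PAF-stimulated DMSO wells for no effect and unstimulated DMSO wells for full effect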
# TRAIL sens C8 – viability loss with TRAIL in NB7+C8 cells, primary screen, TRAIL sensitizer project, cell-based, ATPlite luminescence; inhibition (viability loss, TRAIL sensitization), % at 10 µM; actives 1% (n = 360,000);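 active = compounds causing at least 50% loss of cell viability in the single-dose screen, relative to plate controls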
# Peg3 prom inh – Peg3 promoter-driven luciferase inhibitors, primary screen, cell-based, HeLa, luciferase luminescence. HeLa PEG-Prom luciferase reporter, overnight. inhibition, % at 20 µM. actives 1.7% (n = 360,000). AID 588405, 2011;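 active = inhibition of at least 50% at 20 µM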
# HIF-2a block – HIF-2a reporter inhibitors, primary screen, luminescence, 786-0 RCC cells | actives 0.72% (n = 360,000) | inhibition, % at 18.8 µM | 786-0 RCC cells HIF-2a reporter, luciferase luminescence, overnight;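 active = inhibition of the luminescence signal of 40% or more relative to plate controls, in a single-dose primary screen at 18.75 µM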
# KKLEB tox – cytotoxicity in KKLEB CF airway cells, primary screen, cytotoxicity control for CF NF-kB inhibitor project, cell-based, uHTS, fluorescence assay plates | actives 0.36% (n = 360,000) | activity change (cytotoxicity), % at 5 µM | KKLEB CF airway cells viability, ATPlite luminescence, overnight; stronger effect = lower value; cells stimulated with P. aeruginosa culture filtrate;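 active = corrected activity change at or below -50% at 5 µM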
# PPC-1+TRAIL kill – compounds killing PPC-1 cancer cells with TRAIL present, primary screen, TRAIL potentiator project, ATPLite luminescence, uHTS; actives 0.41% (n = 220,000); cell killing (% activity), % at 4 µM or 5 µM; PPC-1 cells + TRAIL, ATPLite viability luminescence;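 active = cell killing above 50% in the first pass at 4 µM, then a duplicate retest at 5 µM averaging 50% or more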;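 note: plate controls were cells with TRAIL plus DMSO for no effect and medium-only wells lacking cells for full effect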
# CF NFkB conf – inhibitors of PAF-induced NF-kB signaling, retest, confirmation, cell-based, GFP fluorescence, single concentration; shares compounds with CF NFkB block; KKLEB CF airway cells, overnight; inhibition, % at 5 µM; actives 64% (n = 1,300); AID 602472, 2012; in the data active = inhibition above about 40%;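 note: stimulus PAF is a Pseudomonas aeruginosa filtrate and not platelet activating factor; plate controls were DMSO wells with stimulus for no effect and unstimulated DMSO wells for full effect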
# * hit, by the source's call; x = not tested or not shown. A selection: hits, their analogues and other compounds. The true share with any hit is near 3.1%.
SMILES,CF NFkB block,TRAIL sens C8,Peg3 prom inh,HIF-2a block,KKLEB tox,PPC-1+TRAIL kill,CF NFkB conf
c1csc(CNc2ncnc3ccc(-c4ccoc4)cc23)c1,76.6*,7.2,-10.9,3.9,-6.9,x,92.2*
CC1(C(=O)NCc2ccccc2)CN(S(C)(=O)=O)CC(=O)N1C1CC1 (configuration not stated),x,-0.8,x,13.7,x,x,x
Cn1cnnc1Sc1ccc(/C=C/C(=O)c2ccc(O)cc2)cc1[N+](=O)[O-],59.1*,-5.2,109.7*,35.9,-2.4,11.6,-91.1
Cc1sc(NC(=O)CN(C(=O)c2ccccc2F)C2CCCC2)c(C(N)=O)c1C,9.1,7.5,27.2,4.4,-11.4,x,x
O=C(Nc1cccc(Cl)c1)Nc1cc(S(=O)(=O)N2CCCCC2)ccc1Cl,50.2*,8.6,66.4*,-22.4,-45.8,2.9,75.3*
CCN(CC)C(=O)c1[nH]cnc1C(=O)NC1CCN(C(=O)OC(C)(C)C)CC1,-26.3,-7.4,-6.2,8.7,14.7,x,x
Cc1ccc(N(C(=O)c2snc(C(N)=O)c2N)C(C(=O)NCc2ccccc2)c2ccncc2)c(C)c1 (configuration not stated),9.1,7.4,10.8,31.2,1.9,x,x
CCOc1ccc(S(=O)(=O)NCCC(=O)NC2CCCCC2)cc1,-15.5,-18.2,-21.5,9.9,2.2,x,x
O=C1NC(c2cccc3ccccc23)Nc2ccc(Cl)cc21 (configuration not stated),51.9*,-11.1,-13.5,2.5,-25.8,x,84.0*
CC1(Cc2ccc(Cl)cc2)C(=O)Nc2ccc(-c3cccnc3)cc21 (configuration not stated),79.3*,-20.7,23.1,15.9,-29.7,x,91.1*
CCN1CCN(Cc2ccc(NC(=O)c3ccc(C)c(NC(=O)c4ccc5n[nH]nc5c4)c3)cc2C(F)(F)F)CC1,55.2*,-9.6,-9.6,15.0,-10.8,-2.5,69.5*
Cn1nccc1C(=O)Nc1cc(Cl)ccc1Cl,69.5*,-16.3,-6.2,14.2,12.1,x,38.1
COC(=O)[C@]12CCCCC=C1N(Cc1ccco1)C(=O)[C@H](CC(=O)NCc1ccc(C)o1)C2,x,-3.2,x,-9.3,x,x,x
COc1ccc(-c2cc(NC=O)c3ncc(-c4cc(OC)c(OC)c(OC)c4)n3c2)cc1,51.8*,11.4,-1.5,-29.9,-28.5,x,69.7*
CC(=O)Nc1ccc(-c2ccnc3c2CC(C(=O)NCc2ccccc2)O3)cc1 (configuration not stated),55.7*,9.8,-19.8,16.6,-24.0,x,48.8*
CC(O)(c1ccc(F)c(F)c1)c1nc(-c2cnc3ccccc3c2)cs1 (configuration not stated),30.6,-1.4,-24.6,-24.2,-20.4,x,x
O=C(NCC(c1ccc(F)cc1)N1CCOCC1)c1ccc([N+](=O)[O-])o1 (configuration not stated),64.2*,27.7,17.7,8.9,-0.9,x,25.6
COc1ccc(C2=Nn3c(nnc3-c3ccncc3)SC2)cc1,72.4*,13.8,4.8,10.9,-33.2,19.7,75.8*
Fc1cccc(Cc2c(-c3ccco3)nc3ccc(Cl)cn23)c1,63.2*,8.5,-23.0,-30.0,2.4,x,-40.9
Cc1cccc(S(=O)(=O)N(C)C[C@@H]2OCc3cn(nn3)CCCC(=O)N([C@H](C)CO)C[C@H]2C)c1,9.5,2.7,1.0,8.9,0.7,x,x
CC1Sc2ccc(Cl)cc2-c2nc(N)ncc21 (configuration not stated),66.4*,-3.3,9.3,27.6,-23.8,5.9,76.7*
CC1=NN(c2ccc(C(=O)O)cc2)C(=O)/C1=C/c1ccc(-c2ccccc2F)o1,-5.2,0.7,28.1,-4.8,-1.2,x,x
COc1cc(C(=O)Nc2nnc(-c3sccc3C)s2)cc(OC)c1OC,53.6*,1.2,-1.0,-14.4,-45.2,15.3,59.2*
CCOC(=O)C1CCN(C(=O)c2ccccc2)c2scc(-c3ccccc3)c2C1=O (configuration not stated),-7.2,1.2,3.3,-9.6,5.7,x,x
Cc1cc(C)cc(N2C(=O)CC(Sc3nnnn3-c3ccccc3)C2=O)c1 (configuration not stated),56.6*,-5.5,108.2*,-11.1,-17.1,32.2,-1.4
SMILES,CF NFkB block,TRAIL sens C8,Peg3 prom inh,HIF-2a block,KKLEB tox,PPC-1+TRAIL kill,CF NFkB conf
COc1ccc(CC(N)c2csc(NC(=O)NCc3ccccc3)n2)cc1 (configuration not stated),6.2,-1.7,22.2,3.8,-10.9,x,x
Cc1nc(CN2C(=O)C3(CCC3)ON=C2c2cccc(Cl)c2)cs1,6.2,-12.8,-1.5,7.1,-13.1,x,x
Cc1cccc(NC(=O)Nc2ccc(C#N)cc2)n1,75.2*,28.6,62.0*,-107.5,-1.9,7.2,97.8*
Clc1ccc2nc(-c3ccco3)c(Cc3ccccc3)n2c1,37.3,3.9,-20.8,7.3,-7.0,x,x
CC1(C)OC2CC3C4CC=C5CC(O)CCC5(C)C4CCC3(C)C2(C(=O)CO)O1 (configuration not stated),6.1,-9.3,-34.7,-8.3,7.6,x,x
Cc1nc2cc(Oc3nc(NCCN(C)C)nc4ccsc34)ccc2s1,1.4,9.4,36.8,-6.8,-2.5,x,x
COC(=O)c1ccc2nc(-c3ccco3)c(Cc3ccccc3)n2c1,53.9*,5.8,-35.5,-17.4,-8.5,x,10.0
Nc1nonc1-c1nc2ccccc2n1Cc1ccc(F)cc1Cl,17.6,20.5,12.0,13.8,-18.4,19.6,x
ON=C1c2ccccc2-c2ccccc21,62.3*,-11.7,-76.9,-12.0,3.5,x,52.8*
COc1ccccc1NC(=O)CN1CCC(n2nnc3cc(F)ccc32)CC1,3.8,4.4,1.9,22.0,1.0,-1.3,x
O=C1C2C(C(=O)N1/N=C/c1ccc([N+](=O)[O-])o1)C1C=CC2C12CC2 (configuration not stated),-6.6,9.6,-1.5,13.0,5.9,14.0,x
